# Source: PubChem (National Center for Advancing Translational Sciences (NCATS))
# The list is not random: actives were taken first. Their share in the collection is about 18%.
# CtBP-E1A inh: qHTS Assay for Inhibitors of the CtBP/E1A Interaction; CtBP / adenovirus E1A interaction (AlphaScreen); AlphaScreen GST-E1A/His-CtBP binding, 1536-well; hits give low values; activity change, % (test concentration not listed); actives 0.49% (n = 340,000); AID 651724, 2012; in the data active = activity change below about -65%; inconclusive = mostly about -30% to -63%
#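 Protein mix (5X: 125 nM each GST-E1A, His-CtBP) was incubated with pinned compound 2 h at 37 deg C in dark, in 50 mM Tris pH 8.0 buffer with 300 mM NaCl. Glutathione donor and nickel acceptor beads followed; AlphaScreen signal read after 1 h.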
# TDP1 cell noCPT: qHTS for Inhibitors of human tyrosyl-DNA phosphodiesterase 1 (TDP1): qHTS in cells in absence of CPT; Potency, µM (top dose mostly 46.2 µM), inactives show at the highest dose activity change, negative = growth inhibition, most hits filed as inhibitors; actives 15% (n = 420,000); AID 686978, 2013; DT40 Tdp1-/- hTDP1 cells, no CPT, ATP luminescence, 48 h; also: potency is read from the fitted curve at half-maximal effect; nearly all actives have a fitted effect of over 55% in size
#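 Chicken DT40 Tdp1-/- cells stably complemented with human TDP1 were seeded at 400 cells/well with DMSO in place of 20 nM camptothecin. After compound pinning, cells grew at least 48 hr at 37 °C; viability read by CellTiter-Glo luminescence.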
# DT40 TDP1 CPT: qHTS for Inhibitors of human tyrosyl-DNA phosphodiesterase 1 (TDP1): qHTS in cells in presence of CPT; chicken DT40 Tdp1-/-;hTDP1 cells + 20 nM CPT, ATP luminescence, 48 h; AID 686979, 2013; actives 12% (n = 420,000); Potency, µM (doses to about 46.2 µM), inactives show at the top dose activity change, negative = growth inhibition, hits mostly inhibitors; also: potency is read from the fitted curve at half-maximal effect; nearly all actives have a fitted effect of over 55% in size
#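 Chicken DT40 Tdp1-/- cells stably complemented with human TDP1 were seeded at 400 cells/well in medium containing 20 nM camptothecin, exposed to pin-transferred compounds, and grown at 37 °C for at least 48 hr. Viability was read as ATP luminescence.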
# Six1-Eya2 blk: qHTS Assay for Inhibitors of the Six1/Eya2 Interaction | Homeobox protein SIX1 (Homo sapiens) + Protein phosphatase EYA2 (Homo sapiens), … | AlphaScreen GST-Six1/His-Eya2 binding, biochemical; hits give low values | activity change, % (concentration not given with the values) | actives 0.56% (n = 360,000) | AID 651725, 2012; in the data active = activity change below about -65%; inconclusive = mostly about -30% to -63%
#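 Compounds are tested against tagged Six1 and Eya2 proteins bridged by glutathione donor and nickel acceptor beads; after a one-hour incubation at 37 °C without light, AlphaScreen emission is recorded.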
# TDP1 inh: qHTS Assay for Inhibitors of Tyrosyl-DNA Phosphodiesterase (TDP1); actives 0.28% (n = 350,000); AID 485290, 2010; Tyrosyl-DNA phosphodiesterase 1 (Homo sapiens), Q9NUW8; Potency, µM (titrated, usually from 130 µM), inactives show at the top dose activity change, negative = inhibition, hits mostly inhibitors; recombinant TDP1, AlphaScreen DNA substrate cleavage; also: potency is read from the fitted curve at half-maximal effect; nearly all actives have a fitted effect of over 40% in size
# Target sequence (Q9NUW8 whole entry, looked up): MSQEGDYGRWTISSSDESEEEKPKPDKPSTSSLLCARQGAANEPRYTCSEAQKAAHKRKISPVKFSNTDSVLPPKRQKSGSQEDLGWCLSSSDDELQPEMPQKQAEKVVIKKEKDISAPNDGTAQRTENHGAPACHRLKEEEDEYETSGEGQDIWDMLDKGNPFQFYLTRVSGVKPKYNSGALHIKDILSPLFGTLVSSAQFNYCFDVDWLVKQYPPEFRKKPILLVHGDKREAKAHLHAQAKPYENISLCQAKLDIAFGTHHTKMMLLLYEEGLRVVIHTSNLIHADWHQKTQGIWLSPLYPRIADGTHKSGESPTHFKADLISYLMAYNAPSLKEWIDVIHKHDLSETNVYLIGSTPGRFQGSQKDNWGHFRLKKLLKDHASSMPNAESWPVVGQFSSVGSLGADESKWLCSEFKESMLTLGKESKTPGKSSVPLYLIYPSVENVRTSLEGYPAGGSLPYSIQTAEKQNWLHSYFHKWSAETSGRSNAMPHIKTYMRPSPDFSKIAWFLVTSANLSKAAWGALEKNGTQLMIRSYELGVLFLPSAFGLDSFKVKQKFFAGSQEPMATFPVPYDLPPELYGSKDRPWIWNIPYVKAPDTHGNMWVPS
#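 Signal: AlphaScreen proximity between streptavidin donor and anti-FITC acceptor beads on intact substrate. Reaction: Tdp1 1 nM, substrate 15 nM final, 5 min RT after 15 min compound preincubation.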
# IL-1B inflam inh: qHTS for Inhibitors of Inflammasome Signaling: IL-1-beta AlphaLISA Primary Screen. actives 4.7% (n = 360,000). activity change, % at 57.5 µM. THP-1 LPS/ATP IL-1B secretion, AlphaLISA, 16 h; hits give low values; in the data active = activity change below about -50%; inconclusive = mostly about -30% to -49%
#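 THP-1 cells pretreated 1 hr with compounds (up to 57.5 uM final), then stimulated with LPS (250 ng/mL final) plus ATP (1.25 mM final); secreted IL-1B measured by AlphaLISA after 16 hr, decreased signal indicating inhibition.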
# * = called active by the depositor; ? = inconclusive; / = no result given; ! = not active in a repeat; [ ] = another dose, or the depositor's remark. Unless noted, calls follow the shape of the dose curve; as a rule, active = well fitted curve in the direction sought with a large enough effect; inconclusive = small, poorly fitted or top-dose-only effect, or another doubt; inactive = no such curve, though single readings can be large; an effect the other way counts as inactive or inconclusive. % is scaled to controls: 0 for no effect and ±100 for the full control effect.
SMILES,CtBP-E1A inh,TDP1 cell noCPT,DT40 TDP1 CPT,Six1-Eya2 blk,TDP1 inh,IL-1B inflam inh
CC(=O)Nc1cccc(C(=O)NCc2ccc3c(c2)CCN3C(=O)c2ccc(F)cc2)c1,/,16.4µM*,20.6µM*,/,5.4%,/
CC(Oc1ccccc1)C(=O)NNC(=O)c1ccccn1 (stereo not given),21.8,7.31µM*,10.3µM*,-67.0*,8.1%,36.4
O=C(NCC(c1cccnc1)N1CCN(c2ccccc2)CC1)OCc1ccccc1 (stereo not given),-18.3,?,?,-4.1,4.2%,0.0
O=C(CN1CCN(S(=O)(=O)c2ccc(F)cc2)CC1)Nc1ccc(Cl)c(C(F)(F)F)c1,5.0,9.2µM*,18.4µM*,3.8,9.6%,-59.7*
CC1=NN(C(N)=S)C(=O)C1N=Nc1c(Cl)cc([N+](=O)[O-])cc1Cl (stereo not given),/,16.4µM*,?,?,/,-19.4
CC(C)(C)c1ccc(C(=O)NCC(c2cccnc2)N2CCc3ccccc3C2)cc1 (stereo not given),/,1.84µM*,2.31µM*,/,6.5%,/
NC(=O)c1ccc(NC(=O)COC(=O)c2ccc(Br)o2)cc1,-3.3,-1.6%,-4.7%,-0.9,-1.2%,-8.7
COc1ccc(N2CCN(C(=O)c3sc4nc5n(c(=O)c4c3C)CCC5)CC2)cc1,/,23.1µM*,?,/,0.0%,/
CCCCCCNc1nc2c(c(=O)n(C)c(=O)n2C)n1Cc1cccc(C)c1,/,/,/,/,2.8%,/
Cc1ccc2c(c1)CCCN2C(=O)c1cccs1,-3.6,-2.3%,-6.6%,2.1,4.1%,17.3
COC(=O)c1ccc(OCC2c3cc(OC)c(OC)cc3CCN2C(=O)C2CC2)cc1 (stereo not given),-10.9,?,?,-5.7,4.0%,?
COc1ccc(-n2cccc2C=O)cc1,23.9,-25.4%,?,2.1,1.1%,-5.3
COc1ccc(NC(=O)C2CCCN(c3cc(C)nc4ncnn34)C2)cc1 (stereo not given),0.0,-23.7%,-0.2%,-16.9,1.2%,-13.2
CCCCN1C[C@H](Cc2ccccc2)[C@@H](CC(=O)Nc2ccc(OC)cc2)C1=O,-5.6,1.6%,0.3%,7.8,/,-22.2
Cc1cccc[n+]1C1C(c2ccccc2)C(C#N)=C(C(=C=[N-])C#N)NC1(O)C1CC1 (stereo not given),-3.9,?,23.1µM*,-21.2,0.0%,-16.3
COc1ccc(NC(=O)CCS(=O)(=O)c2ccc(Cl)cc2)cc1,-5.2,8.6%,-1.7%,0.8,/,36.1
CC1=CC(C)(C)NC(=S)N1c1ccc([N+](=O)[O-])cc1,0.0,20.6µM*,29.1µM*,-6.3,/,-2.1
O=C(NC1CCCC1)c1cc(COc2ccc3ncccc3c2)on1,0.8,2.06µM*,3.66µM*,1.6,4.8%,-5.6
C[C@]12CCC(=O)C=C1CC[C@H]1[C@@H]3CC[C@](O)(C(=O)CO)[C@@]3(C)C[C@H](O)[C@@]12F,/,26.6µM*!,?,/,/,/
Cc1cc(C)c2c(CN3CCC(C)CC3)cc(=O)oc2c1C,5.9,-6.5%,-26.7%,4.7,/,0.0
COC(=O)[C@@]1(Cc2ccc(F)cc2)[C@H]2c3cc(C(=O)N(C)C)n(CCCNc4ncc(C(F)(F)F)cc4Cl)c3C[C@H]2CN1C(=O)c1ccccc1,-1.0,?,?,-4.6,/,0.0
O=C(NCc1ccc(F)cc1)c1cc(C2CCCN(C(=O)CCCc3ccccc3)C2)on1 (stereo not given),2.7,?,23.1µM*,1.3,/,?
Cc1ccc(C)c(NC(=O)CN(C)C(=O)c2ccccc2OCc2ccc(Cl)cc2)c1,4.6,?,23.1µM*,12.2,-1.0%,-67.8*
COC(=O)c1cc(-c2cccc([N+](=O)[O-])c2)c2c(=O)n(C)c(=O)n(C)c2n1,4.1,2.0%,-17.0%,23.8,/,4.6
Cc1ccc(Cc2c(C3CCCCC3)nc3ccc(Cl)cn23)cc1,-2.8,?,?,2.2,/,23.7
SMILES,CtBP-E1A inh,TDP1 cell noCPT,DT40 TDP1 CPT,Six1-Eya2 blk,TDP1 inh,IL-1B inflam inh
O=C(C[C@@H]1C/C=C/CC[C@H](Cc2ccc(F)cc2)C(=O)OC[C@@H](Cc2ccccc2)NC1=O)N[C@H](CO)Cc1ccccc1,2.0,?,?,5.2,-0.3%,4.0
Cn1c(C(=O)O)c(C=O)c2ccccc21,3.9,15.7%,-7.6%,1.9,-1.2%,-70.4*
COc1ccc(NS(=O)(=O)c2ccc(NC(=S)NC(=O)C(C)C)cc2)cc1,-3.0,16.4µM*,18.4µM*,-14.4,2.9%,0.0
C#CCCOC(=O)N1C2=NC(C(=O)OC)=C(C(=O)OC)[C@@H]3N(CC=C)c4ccccc4[C@]23C[C@H]1C(=O)OC,1.6,?,-27.1%,0.7,16.4%[12.3 µM],25.8
O=S(=O)(c1cc(F)ccc1F)N1CCN2CCCC2C1 (stereo not given),/,7.8%,20.9%,2.7,/,0.2
COc1ccc(-c2cc(-c3ccc(OC)cc3)c(C#N)c(SC)n2)cc1,8.7,-27.6%,-27.1%,9.6,-9.8%,-2.4
CN(C)CC1CCC/C(=C\c2ccc(OC(=O)/C=C/c3ccc(Cl)c(Cl)c3)cc2)C1=O (stereo not given),-10.1,0.92µM*,0.731µM*,-8.0,/,?
OC(c1ccc(Cl)cc1)c1ncc(-c2ccc(Oc3ccccc3)cc2)[nH]1 (stereo not given),-27.4,20.6µM*,20.6µM*,-12.1,/,?
Fc1ccccc1Sc1ccccc1CNC1=NCCN1,-1.0,13µM*,20.6µM*,9.0,1.3%,-20.4
O=c1cc(N2CCN(c3ccccc3)CC2)[nH]c(=O)n1-c1ccccc1,-2.1,11.6%,-20.8%,1.6,2.3%,-1.8
COc1ccc(C(NC(=O)CC(C)C)c2c(O)ccc3ccccc23)cc1 (stereo not given),/,?,?,11.5,/,-15.2
COc1ccccc1-c1cc(C(=O)N/N=C\c2cnn(C)c2C)c2ccccc2n1,-5.3,?,?,-20.8,7.7%,13.7
Cc1cc(CN2CCN(c3cccc(C)c3C)CC2)cs1,/,14.6µM*,23.1µM*,/,7.7%,/
COCCCNc1nnc(Cc2ccc(Cl)cc2)c(=O)[nH]1,/,0.82µM*,0.411µM*,-5.5,/,24.3
CCCCCC(=O)Nc1cccc(-c2nc3ncccc3o2)c1,?,-17.8%,1.9%,?,3.4%,-99.0*
COc1ccc(-n2nc(C(=O)O)c3ccccc3c2=O)cc1,6.0,-27.8%,-20.7%,7.5,-6.8%,5.2
